Bioassay records from PubChem.
M18AAP inhibitor: PfM18AAP enzyme inhibition; actives 1.2% (n = 290,000); recombinant PfM18AAP, H-Glu-NHMec fluorogenic cleavage; inhibition, % at 7.35 µM;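 active means inhibition above the campaign mean inhibition over all tested compounds plus 3 SD, cut at about 28% in these data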;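 further: 0% = plate median of test compound wells and 100% = 2 mM ZnCl2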
PAFAH1B2 FP inh: blocks human PAF acetylhydrolase 1b catalytic subunit 2; P68402; recombinant PAFAH1B2, FP-rhodamine activity probe, fluorescence polarization; inhibition, % at 3.39 µM; actives 1.2% (n = 340,000);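 active means inhibition above the mean of all tested compounds plus 3 SD, cut at about 24% in these data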;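 further: 0% = enzyme with DMSO and 100% = wells lacking PAFAH1B2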
Pemphigus Ab inh: inhibitors of pemphigus antibody binding to human desmoglein-3 | AID 588358 | binding (percent of control), % at 10 µM | P32926 | DSG3-coupled beads, scFv-anti-DSG3-GFP binding, flow cytometry; hits give low values | actives 0.48% (n = 310,000);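 active means binding more than 3 SD below its plate's average and above zero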;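 further: hits lower antibody fragment binding to DSG3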
Target sequence (P32926 whole entry, looked up, the tested form may be a part): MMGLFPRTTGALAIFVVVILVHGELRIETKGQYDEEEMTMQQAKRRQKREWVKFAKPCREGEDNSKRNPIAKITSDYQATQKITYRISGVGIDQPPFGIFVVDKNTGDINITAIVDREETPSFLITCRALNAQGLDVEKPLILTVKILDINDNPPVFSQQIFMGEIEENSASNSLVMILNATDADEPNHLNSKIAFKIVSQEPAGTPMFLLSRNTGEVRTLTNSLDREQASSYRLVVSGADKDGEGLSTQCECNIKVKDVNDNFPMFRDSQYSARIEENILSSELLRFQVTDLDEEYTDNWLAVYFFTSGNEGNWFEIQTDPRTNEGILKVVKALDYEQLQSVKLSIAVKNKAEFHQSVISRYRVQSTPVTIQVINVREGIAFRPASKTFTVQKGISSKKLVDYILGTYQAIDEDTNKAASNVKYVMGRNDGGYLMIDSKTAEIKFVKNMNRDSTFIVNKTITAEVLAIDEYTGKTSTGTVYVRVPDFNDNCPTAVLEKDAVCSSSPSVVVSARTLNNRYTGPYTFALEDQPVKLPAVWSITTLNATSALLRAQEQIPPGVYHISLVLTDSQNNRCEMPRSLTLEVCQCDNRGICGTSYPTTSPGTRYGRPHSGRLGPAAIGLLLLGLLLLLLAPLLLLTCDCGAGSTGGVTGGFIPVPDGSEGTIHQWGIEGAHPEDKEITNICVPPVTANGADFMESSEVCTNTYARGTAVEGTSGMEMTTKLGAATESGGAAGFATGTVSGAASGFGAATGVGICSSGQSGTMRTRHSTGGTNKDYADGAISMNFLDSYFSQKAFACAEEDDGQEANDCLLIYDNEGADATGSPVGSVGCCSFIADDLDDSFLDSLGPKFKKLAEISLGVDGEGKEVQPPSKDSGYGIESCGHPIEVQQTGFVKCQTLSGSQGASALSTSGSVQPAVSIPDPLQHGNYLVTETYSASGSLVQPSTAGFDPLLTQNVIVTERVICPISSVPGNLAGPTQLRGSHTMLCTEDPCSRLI
PAFAH2 FP inh: PAFAH2 (human) inhibition; Q99487; recombinant PAFAH2, FP-rhodamine activity probe, fluorescence polarization; inhibition, % at 3.39 µM; actives 0.99% (n = 340,000); AID 492956;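 active means inhibition above the mean over all tested compounds plus 3 SD, cut at about 30% in these data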;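 further: inhibitors block probe labeling of enzyme so polarization drops; 0% = enzyme with DMSO and 100% = wells lacking PAFAH2 protein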
PAFAH1B3 inh: PAFAH1B3 (human) inhibition. Q15102. actives 0.28% (n = 340,000). inhibition, % at 3.39 µM. AID 492972. recombinant PAFAH1B3, FP-rhodamine probe, fluorescence polarization;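 active means inhibition above the screen-wide average of all tested compounds plus 3 SD, cut at about 25% in these data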;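 further: 0% = enzyme with DMSO only and 100% = wells lacking PAFAH1B3 protein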
pPAFAH FP inh: pPAFAH (human) enzyme inhibition; AID 463082; recombinant pPAFAH, FP-rhodamine probe fluorescence polarization; actives 1.5% (n = 330,000); inhibition, % at 3.39 µM;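 active means inhibition above the mean inhibition across the screen plus 3 SD, cut at about 25% in these data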;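 further: inhibitors block binding of the rhodamine activity-based probe so polarization drops; 0% = enzyme with DMSO and 100% = wells lacking pPAFAH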
An asterisk follows results filed as active; nt = not tested or not shown. Most compounds without a hit are left out; they make up all but 3.8% or so of the library.

SMILES	M18AAP inhibitor	PAFAH1B2 FP inh	Pemphigus Ab inh	PAFAH2 FP inh	PAFAH1B3 inh	pPAFAH FP inh
Cc1c(NC(=O)COC(=O)COc2ccc(Nc3ccccc3)cc2)c(=O)n(-c2ccccc2)n1C	12	-2	106	4	-2	25*
COc1ccc(-c2coc3cc(OC(C)=O)ccc3c2=S)cc1	nt	6	94	-4	10	nt
Cc1ccc(S(=O)(=O)N(C)C)cc1NC(=O)C1CCCCC1	-11	7	63*	5	2	5
CN(C)C=Nc1nonc1-c1ncn[nH]1	30*	-2	nt	2	-1	-2
CCOC(=O)Cn1c(=O)oc2cc(S(=O)(=O)Nc3c(C)cc(C)cc3C)ccc21	-8	-1	104	5	6	25*
CCc1cccc(NS(=O)(=O)c2ccc3c(c2)N(C)CCO3)c1	1	5	98	7	2	30*
COc1ccc(-n2c(N)c(C(=O)NCC3CCCO3)c3nc4ccccc4nc32)c(OC)c1 (centres undefined)	1	5	73*	4	5	12
O=C(COC(=O)c1ccc(S(=O)(=O)N2CCc3ccccc3C2)cc1)NC1CCS(=O)(=O)C1 (centres undefined)	-4	1	67*	1	3	6
O=C(Cc1ccc(NC(=O)C2CCN(C(=O)c3ccccc3)CC2)cc1)Nc1cccc(C(=O)N2CCCCC2)c1	nt	1	103	-5	4	nt
O=C1CS/C(=N/N=C/c2cccs2)N1Cc1ccc(F)cc1	2	nt	70*	nt	nt	1
CCCn1c(=O)c(C(=O)NNS(=O)(=O)c2ccc(NC(=O)OC)cc2)c(O)c2ccccc21	0	9	120	-8	-1	4
Cc1cc(C)nc(SCc2ccc(C(=O)N/N=C/c3ccc(C(=O)O)cc3)cc2)n1	2	-3	27*	-4	10	3
C[C@@H]1CN([C@@H](C)CO)C(=O)CCCn2nncc2CO[C@@H]1CN(C)C(=O)Nc1ccc2c(c1)OCO2	nt	nt	102	nt	nt	nt
COc1ccc(C2/C=C\CC(NC(=O)OCC3c4ccccc4-c4ccccc43)CC(=O)N2Cc2ccccc2F)cc1 (centres undefined)	nt	-1	83*	1	4	6
CCc1ccc(C(=O)COC(=O)c2cccs2)cc1	8	-2	105	14	0	7
CNCc1ccccc1Sc1cc(O)ccc1O	14	1	99	1	5	25*
O=C1NC(c2cccc(Br)c2)=N/C1=C\c1ccco1	6	-2	82	7	-2	31*
CN(C(=O)COC(=O)CCC1CCCCC1)c1c(N)n(Cc2ccccc2)c(=O)[nH]c1=O	nt	5	125	4	2	-2
CC1=NOC(=O)/C1=C\c1ccc(-c2ccc(Br)cc2)o1	3	11	77	24	18	nt
N#Cc1ccsc1NC(=O)CN1C(=O)NC2(CCCC2)C1=O	nt	3	107	17	9	27*
COc1cc(Cl)c(C)cc1NC(=O)COC(=O)C1CC1C (centres undefined)	nt	-1	nt	29	4	9
COc1ccc(C(=O)NNC(=O)c2ccc3ccccc3c2)cc1	nt	6	96	5	7	nt
COc1ccc(CCn2c(NN)nc3c2c(=O)[nH]c(=O)n3C)cc1	7	8	79*	3	6	7
Cc1ccc(S(=O)(=O)c2cc3ccccc3oc2=O)cc1	2	-1	108	1	10	3
Nc1c(N2CCCC2)cc(Cl)c2nonc12	16	13	99	35*	66*	15
SMILES	M18AAP inhibitor	PAFAH1B2 FP inh	Pemphigus Ab inh	PAFAH2 FP inh	PAFAH1B3 inh	pPAFAH FP inh
Cc1cccc(NC(=S)NNC(=O)c2csc3c2CCC(C)C3)c1 (centres undefined)	-5	9	97	17	20	27*
Nc1ccc2nc(-c3ccc(-c4nc5ccc(N)cc5[nH]4)cc3)[nH]c2c1	16	nt	nt	nt	nt	19
O=C(O)c1ccc(N/N=C/c2cc3cc4c(cc3nc2Cl)OCCO4)cc1	-4	8	104	2	4	30*
COc1ccc(-n2c(C)c(C(C)=O)c(C(C)=O)c2C)cc1OC	-4	1	106	5	8	2
Cc1c(NC(=O)CCSc2ccc(Cl)cc2)c(=O)n(-c2ccccc2)n1C	-12	32*	100	4	2	8
O=c1c2c3nc4ccccc4nc3n(-c3ccc4c(c3)OCCO4)c2ncn1C1CCCC1	nt	-2	66*	5	3	2
C[C@]12c3[nH]c4cc(-c5ccco5)ccc4c3CCN1C(=O)[C@@H](CC(=O)NCc1cccc(C(F)(F)F)c1)C[C@@H]2C(=O)N1CCCCC1	nt	7	98	2	6	10
Cc1ccc(S(=O)(=O)N2CCN(CN3C(=O)CC4(CCCC4)C3=O)CC2)cc1	nt	6	91	-1	4	nt
COc1ccccc1C(=O)NCC(=O)N1CC=C(c2ccccc2)CC1	nt	9	106	2	5	-1
COc1cc(OC)c(NC(=O)CCNS(=O)(=O)c2ccc3c(c2)oc(=O)n3C)cc1Cl	-8	-3	107	6	2	25*
O=C(CS(=O)(=O)c1cn(Cc2ccc(F)cc2)c2ccccc12)N1CCCCC1	3	21	nt	12	10	3
CC(CC(=O)c1ccc(F)cc1)N1CCN(c2ccccc2)CC1 (centres undefined)	nt	0	103	-2	6	nt
O=C(COc1ccc2c(-c3ccccc3)cc(=O)oc2c1)N[C@@H](Cc1c[nH]c2ccc(O)cc12)C(=O)O	-2	63*	95	-2	5	16
COc1ccccc1CNC(=O)CN1c2cccc3cccc(c23)S1(=O)=O	nt	3	nt	8	8	31*
O=S(=O)(c1cccs1)N1CCCCC1	nt	nt	104	nt	nt	nt
Nc1cc(-c2ccccc2)nn1S(=O)(=O)c1ccc(F)cc1	-14	13	102	-3	1	-3
O=C(O)CN1C(=O)/C(=C/c2ccsc2)SC1=S	29*	nt	100	nt	nt	4
O=C(Cc1ccc(Cl)cc1Cl)Nc1cccc(S(=O)(=O)Nc2ccccc2F)c1	29*	21	105	-6	-8	27*
O=C(NC(Cc1nn[nH]n1)C(=O)OCc1ccccc1)OCc1ccccc1 (centres undefined)	nt	nt	109	nt	nt	nt
COc1ccc(/C=N/NC(=S)Nc2cccc(C(=O)O)c2)cc1OC	25	0	nt	-1	0	2
